This is an account of results in PubChem BioAssay (NCATS).

Records with an inconclusive call do not appear. Activity calls are given as the source filed them. Calls come from the whole dose curve; as a rule, active = well fitted curve in the direction sought with a large enough effect in the signal ratio; inconclusive = small, poorly fitted or top-dose-only effect, or effect the other way, or a change in a side signal; inactive = no such curve, though single readings can be large or run the other way; the % refers to the signal ratio.

The assay in a line: qHTS Assay for Modulators of Human Peripheral Myelin Protein 22 (PMP22) Expression/Activity (AID 1967). Conditions: Cell-based PMP22 reporter, dual-color luciferase ratio, mouse Pmp22 promoter in mouse Schwann cells; series mostly up to 115 µM. An excerpt: Charcot-Marie-Tooth-Association [CMTA]
NIH Chemical Genomics Center [NCGC]
Charcot-Marie-Tooth (CMT) disease was first characterized by Jean-Martin Charcot and Pierre Marie in France and, independently, by Howard Henry Tooth in England in 1886. CMT is one of the most common inherited neurological diseases, affecting about 125,000 Americans. […] The most common cause of CMT is known as CMT1A, and is caused by a duplication of the PMP22 gene, leading to over-expression of this protein. PMP22 is a glycosylated intrinsic membrane protein accounting for 2-5% of the myelin protein content and over-expression leads to demyelination and subsequently axonal loss.
A cell-based assay for PMP22 expression modulation was developed by Drs. Ned Mantei and Ueli Suter on behalf of the CMTA. This assay employs a mouse Schwann cell line, MSC80 (Boutry et al., 1992), that was engineered to have the mouse Pmp22 promoter driving expression of a green light-emitting click beetle luciferase (CBG68; Chroma-Gl developed by Promega Corp). A red light-emitting click beetle luciferase (CBR; developed by Promega Corp: CBG68 and CBR differ by only a few amino acids within the D-luciferin binding pocket) under control of the EF-alpha promoter is also stably expressed in the same cells for use as an internal control for nonspecific promoter- or reporter-based effects.
NCGC Assay Protocol Summary:
Cells were seeded in white solid 1536-well plates at between 500-750 cells/4uL in DMEM medium containing 10% FBS, w/o phenol red. After overnight incubation at 37 degree Celsius/5% C02, 23 nL of compounds or DMSO were delivered to each well using a pin tool, followed by 24h-incubation at 37 degree Celsius/5% C02. Then 4 uL Chroma-Glo luminescent substrate mix (Promega) was added to each well. Luminescence was measured on a ViewLux plate reader (Perkin Elmer) using a 540/25 nm filter for green luminescence and a 618/8 nm filter for red luminescence. The green and red luminescent signals were corrected for red and green luminescence filter overlap using filter calibration constants (determined using control cell lines expressing either the green or red CBLuc reporters using the procedures given in Davis et al., 2007). The %Activity was determined from the ratio of corrected green/red luminescent values. Green luminescent and ratio %Activity was determined by normalizing to the signal between of untreated cells (0% Activity)
Keywords: luminescence, PMP22, CMT1A, NCGC, CMTA, qHTS
Concentration-response curves were fitted to the signals arising from the green luminescence (PMP22 promoter driven expression) and the red luminescence (control promoter) as well as the calculated ratio. The concentration-effect curves were then classified based on curve quality (r2), response magnitude and degree of measured activity.
For orientation: In qHTS, concentration-response curves come from the screen itself.
For `COc1ccc(CCN)cc1O`, the result was inactive.
As for `N[C@@H](Cn1cc(I)c(=O)[nH]c1=O)C(=O)O`, the entry is “inactive”.
As for `CC(=O)OCC1=C(C(=O)[O-])N2C(=O)[C@@H](NC(=O)CCC[C@@H](N)C(=O)[O-])[C@H]2SC1.[Zn+2]`, the entry is “inactive”; as for `C[N+]1(C)CCc2cc3c(cc2C1C1OC(=O)c2c1ccc1c2OCO1)OCO3` (stereo not given), “inactive”.
As for `N#CC(C#N)=Cc1ccc([N+](=O)[O-])c(O)c1`, the entry is “inactive”.
In the case of `CC(O)C(C)OC(=O)[C@@H]1C[C@@H]2c3cccc4c3c(cn4C(C)C)C[C@H]2N(C)C1` (stereo not given in full), the result was inactive.
Consider `CP(=O)(O)CCCN`, for which the outcome was inactive.
With `COc1ccc2[nH]cc(CCN(C)C)c2c1` the entry was “inactive”; with `COc1cc(CCN)ccc1O`, “inactive”; with `CN1CCN(c2ccc3ccccc3n2)CC1`, “inactive”.
